# Measurements reported in PubChem BioAssay (NCI).
# The panel holds about 83,000 compounds, 20% with a hit somewhere; the sample as a whole holds those more often.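 96-well plates, one dose, 48 hours. Percent growth reported; active if below 10.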 A number with no mark means an inactive call. Calls of active or inactive are those of the source.
# Tested on: 786-0 renal
# Assay: NCI-60 one-dose screen, 48 h (100 = growth as untreated, 0 = no growth, -100 = all killed)
# Conditions: 10 µM unless noted
row,SMILES,growth
1,Cc1ccc(S(=O)(=O)NCCCNc2nccc(-c3c(-c4ccccc4)nc4sccn34)n2)cc1,38.7%
2,Cc1cc(-c2ccccc2)c(C)n1Cc1ccc(Cl)cc1,47.8%
3,CN(C)c1ccc(C2CC(c3ccccc3)=NN2/C=C2\SC(=O)NC2=O)cc1 (stereo not given),90.5%
4,C=C1C(=O)O[C@H]2[C@H]1CC/C(COC(=O)NCCc1ccc(OC)cc1)=C\CC[C@@]1(C)O[C@@H]21,-31.9% (active)
5,O=C(CCCn1c(=O)c2sc3ccccc3c2n2nnc(-c3ccccc3)c12)NCCc1cnc[nH]1,-77.7% (active)
6,O=C1c2ccccc2C(=O)c2c1oc1oc3c(c(=O)c21)c(=O)n(-c1ccccc1)c1ccccc31,97.9%
7,COc1ccc(Cn2c(SC)nc(=O)n(Cc3ccc(Cl)cc3)c2=O)cc1,98.7%
8,COc1cc(CNC(=O)CCSc2nc3ccccc3c(=O)n2Cc2cc(OC)c(OC)c(OC)c2)cc(OC)c1OC,56.1%
9,O=C(COc1ccccc1)N1N=C(c2ccc(Cl)cc2)CC1c1c[nH]c2ccccc12 (stereo not given),71%
10,CC(=O)n1cc([C@H]2CC[C@H](c3cn(C(C)=O)c4ccccc34)c3c2[nH]c2ccccc32)c2ccccc21,93.5%
11,CCN(CC)CCCC(C)N=c1cc(Nc2cc(=NC(C)CCCN(CC)CC)c3cc(OC)ccc3o2)oc2ccc(OC)cc12 (stereo not given),-7.34% (active)
12,CC1(C)OC2COC3(C(=O)O)OC(C)(C)OC3C2O1 (stereo not given),104%
13,Cc1ccc(Cn2c(-c3nonc3N)nc3ccccc32)cc1,92.3%
14,COc1cc2nc(N3CCC[C@@H](NC4=CC(=O)c5ccccc5C4=O)C3)nc(N)c2cc1OC,94.7%
15,O=C(Nc1ccc(Cl)cc1)c1cc(-c2ccc(F)cc2)c2sc(=O)[nH]c2n1,14.5%
16,Cc1cc(C)c(S(=O)(=O)N2CCN(c3cc4c(cc3F)c(=O)c(C(=O)O)cn4C3CC3)CC2)c(C)c1,75.6%
17,O=C(CCCn1c2c(sc3ccccc32)c(=O)n2nnc(-c3ccccc3)c12)NCCc1cnc[nH]1,-85.2% (active)
18,COc1ccc2c(c1)NC(=O)CN2c1nc(NC2CC2)nc2ccccc12,19.6%
19,C=C1C(=O)O[C@H]2[C@H](O)[C@@H](C)CCC/C(C)=C/CC[C@@]3(C)O[C@@H]3C[C@@H]12,93.7%
20,COc1ccc(/C=C/C(=O)c2cc(OC)c(OC)c(OC)c2)cc1OCc1cn(Cc2ccc(F)cc2)nn1,49.3%
21,O=C(CCC(=O)OC1CCCC1)OC1CCCC1,104%
22,CCN(C(=O)c1cc2ncccc2[nH]1)[C@H]1CCC[C@@H](NCc2cccc(F)c2)C1,110%
23,CCCCCCCCCCCCCCCCC(Br)C(=O)O (stereo not given),111%
24,COc1cc2nc(Cl)nc(NCCO)c2cc1OC,111%
25,CCOC(=O)C1=C(CSC(=S)N(C2CCCCC2)C2CCCCC2)N(C)C(=O)NC1c1ccccc1 (stereo not given),48.6%
26,CC1=C(C#N)C(C)(C)C(C#N)=C(C)N1,105%

# Tested on: COLO 205 colon
# Assay: as above
# Conditions: 10 µM unless noted
row,SMILES,growth
1,CCOC(=O)[C@H](CSSc1ncnc2cc[nH]c12)NC(=O)[C@@H](C)c1ccc2cc(OC)ccc2c1,3.67% (active)
2,CC(C)C[C@H](NC(=O)Cn1ccc(NCc2ccccc2)cc1=O)B(O)O,32%
3,COc1ccc(C(=O)c2cc(OC)c(OC)c(OC)c2)cc1/C=C/C(=O)c1ccc(O)cc1,54.3%
4,Cc1cccc(NC(=O)c2sc3nc4c(cc3c2N)CCC4)c1C,6.68% (active)
5,COc1cc(-c2cc(/C=C3\CCCCC3=O)[nH]n2)cc(OC)c1OC,108%
6,COc1cccc(C2CC(=O)Nc3c2c(C)nn3-c2nc3ccccc3[nH]2)c1OC (stereo not given),98.1%
7,CCNC(=O)C1CCCN1C(=O)C(CCCN=C(N)N)NC(=O)C(CC(C)C)NC(=O)C(CC(C)C)NC(=O)C(Cc1ccc(O)cc1)NC(=O)C(CO)NC(=O)C(Cc1c[nH]c2ccccc12)NC(=O)C(Cc1cnc[nH]1)NC(=O)C1CCC(=O)N1 (stereo not given),94.9%
8,COc1ccc(-c2nc3sccn3c2-c2ccnc(NCCCNS(=O)(=O)c3ccc(F)cc3)n2)cc1,1.87% (active)
9,CCCCCC(=O)OCc1ccccc1,106%
10,CN(C)c1nc(N)c(N=O)c(N)n1,127%
11,COc1ccc(Cn2cc(COc3cc(/C=C/C(=O)c4cc(OC)c(OC)c(OC)c4)ccc3OC)nn2)cc1,81.9%
12,CCOC(=O)C(Cc1ccccc1)n1c(O)c(C=Nc2ccc(C(=O)OCCN(CC)CC)cc2)sc1=O (stereo not given),95.5%
13,COc1cc(Cn2c(SCC(=O)Nc3ccc(Cl)cc3)nc3ccccc3c2=O)cc(OC)c1OC,92.9%
14,Cc1ccc(S(=O)(=O)NCCCNc2nccc(-c3c(-c4ccccc4)nc4sccn34)n2)cc1,46.6%
15,Cc1cc(-c2ccccc2)c(C)n1Cc1ccc(Cl)cc1,38.2%
16,CN(C)c1ccc(C2CC(c3ccccc3)=NN2/C=C2\SC(=O)NC2=O)cc1 (stereo not given),110%
17,C=C1C(=O)O[C@H]2[C@H]1CC/C(COC(=O)NCCc1ccc(OC)cc1)=C\CC[C@@]1(C)O[C@@H]21,-52.6% (active)
18,O=C(CCCn1c(=O)c2sc3ccccc3c2n2nnc(-c3ccccc3)c12)NCCc1cnc[nH]1,-36.8% (active)
19,O=C1c2ccccc2C(=O)c2c1oc1oc3c(c(=O)c21)c(=O)n(-c1ccccc1)c1ccccc31,92.7%
20,COc1ccc(Cn2c(SC)nc(=O)n(Cc3ccc(Cl)cc3)c2=O)cc1,98.8%

row,SMILES,growth
1,COc1cc(CNC(=O)CCSc2nc3ccccc3c(=O)n2Cc2cc(OC)c(OC)c(OC)c2)cc(OC)c1OC,25.8%
2,O=C(COc1ccccc1)N1N=C(c2ccc(Cl)cc2)CC1c1c[nH]c2ccccc12 (stereo not given),86.9%
3,CC(=O)n1cc([C@H]2CC[C@H](c3cn(C(C)=O)c4ccccc34)c3c2[nH]c2ccccc32)c2ccccc21,94.5%
4,CCN(CC)CCCC(C)N=c1cc(Nc2cc(=NC(C)CCCN(CC)CC)c3cc(OC)ccc3o2)oc2ccc(OC)cc12 (stereo not given),-96.2% (active)
5,CC1(C)OC2COC3(C(=O)O)OC(C)(C)OC3C2O1 (stereo not given),98.8%
6,Cc1ccc(Cn2c(-c3nonc3N)nc3ccccc32)cc1,80%
7,COc1cc2nc(N3CCC[C@@H](NC4=CC(=O)c5ccccc5C4=O)C3)nc(N)c2cc1OC,-71.8% (active)
8,O=C(Nc1ccc(Cl)cc1)c1cc(-c2ccc(F)cc2)c2sc(=O)[nH]c2n1,8.8% (active)
9,Cc1cc(C)c(S(=O)(=O)N2CCN(c3cc4c(cc3F)c(=O)c(C(=O)O)cn4C3CC3)CC2)c(C)c1,57.6%
10,O=C(CCCn1c2c(sc3ccccc32)c(=O)n2nnc(-c3ccccc3)c12)NCCc1cnc[nH]1,-3.8% (active)
11,COc1ccc2c(c1)NC(=O)CN2c1nc(NC2CC2)nc2ccccc12,-18.9% (active)
12,C=C1C(=O)O[C@H]2[C@H](O)[C@@H](C)CCC/C(C)=C/CC[C@@]3(C)O[C@@H]3C[C@@H]12,90.7%
13,COc1ccc(/C=C/C(=O)c2cc(OC)c(OC)c(OC)c2)cc1OCc1cn(Cc2ccc(F)cc2)nn1,66.4%
14,O=C(CCC(=O)OC1CCCC1)OC1CCCC1,116%
15,CCN(C(=O)c1cc2ncccc2[nH]1)[C@H]1CCC[C@@H](NCc2cccc(F)c2)C1,18.7%
16,CCCCCCCCCCCCCCCCC(Br)C(=O)O (stereo not given),119%
17,COc1cc2nc(Cl)nc(NCCO)c2cc1OC,125%
18,CCOC(=O)C1=C(CSC(=S)N(C2CCCCC2)C2CCCCC2)N(C)C(=O)NC1c1ccccc1 (stereo not given),60.6%
19,CC1=C(C#N)C(C)(C)C(C#N)=C(C)N1,115%
